Screening data from PubChem.
A selection: hits, their analogues and other compounds. The true share with any hit is near 7.5%.
NPC1 prom act: activates the NPC1 promoter. Huh7 NPC1 promoter luciferase reporter, 24 h. Potency, µM (doses to about 9.22 µM), inactives show at the top dose activation, usual class: activators. 320,000 tested, 2.4% active; also: % of control where 0% means no effect; nearly all actives have a fitted effect of over 60% in size
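Luciferase expression driven by the NPC1 promoter was measured in stably transfected Huh7 cells after a 24 h compound incubation, using a luciferase reagent and a luminescence read.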
ELG1 genotox: induces genotoxicity in HEK293T cells with luciferase-tagged ELG1 | HEK293T ELG1-luciferase reporter, luminescence, 16 h | AID 504466 | 330,000 tested, 1.3% active | Potency, µM (highest dose often 46 µM), inactives show at the highest dose activity change, positive = activation, most hits filed as activators; also: % of control where 0% means no effect; nearly all actives have a fitted effect of over 60% in size
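ELG1-luciferase HEK293T cells, 2,000/well; compound pinned in; 16 hr, 37 °C, 5% CO2; ONE-Glo, 30 min RT; luminescence on CCD imager.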
SMN2 splice enh: enhancers of SMN2 splice variant expression; HEK293 SMN2-luciferase splicing reporter, luminescence, 30-36 h; 210,000 tested, 2.8% active; AID 1458; Potency, µM (series often up to 46.1 µM), for inactives: at the highest dose activity change, positive = activation, hits mostly activators; also: % of control where 0% means no effect; nearly all actives have a fitted effect of over 55% in size
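HEK293 cells carry an SMN2 minigene-luciferase reporter in which exon 7 inclusion puts luciferase in frame. Cells were seeded at 2000 cells/well, attached for 10-12 hours, then exposed to compounds for 30-36 hours at 37C before ONE-Glo luminescence.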
Rab9 promoter act: activates the Rab9 promoter | Huh7 Rab9 promoter-luciferase reporter, luminescence, 24 h | Potency, µM (titrated, usually from 9.22 µM), inactives show at the highest dose activation, negative = inhibition, most hits filed as activators | 320,000 tested, 2.8% active; also: % of control where 0% means no effect; nearly all actives have a fitted effect of over 60% in size
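Huh7 reporter line, Rab9 promoter upstream of luciferase. Compound exposure 24 h at 37 °C in reduced-serum medium with 10% FBS. Read-out: luminescence.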
FLuc counter: counter-screen for miR-21 project: firefly luciferase inhibitors or activators | purified FLuc, Km substrates, luminescence inhibition | 360,000 tested, 6.9% active | P08659 | Potency, µM (top dose mostly 57.5 µM), without a hit: at the top dose activity change, negative = inhibition, hits mostly inhibitors | AID 588342;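 also: plate controls were vehicle for no effect and reference inhibitor for full effect; nearly all actives have a fitted effect of over 55% in size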
Target sequence (P08659 whole entry, looked up): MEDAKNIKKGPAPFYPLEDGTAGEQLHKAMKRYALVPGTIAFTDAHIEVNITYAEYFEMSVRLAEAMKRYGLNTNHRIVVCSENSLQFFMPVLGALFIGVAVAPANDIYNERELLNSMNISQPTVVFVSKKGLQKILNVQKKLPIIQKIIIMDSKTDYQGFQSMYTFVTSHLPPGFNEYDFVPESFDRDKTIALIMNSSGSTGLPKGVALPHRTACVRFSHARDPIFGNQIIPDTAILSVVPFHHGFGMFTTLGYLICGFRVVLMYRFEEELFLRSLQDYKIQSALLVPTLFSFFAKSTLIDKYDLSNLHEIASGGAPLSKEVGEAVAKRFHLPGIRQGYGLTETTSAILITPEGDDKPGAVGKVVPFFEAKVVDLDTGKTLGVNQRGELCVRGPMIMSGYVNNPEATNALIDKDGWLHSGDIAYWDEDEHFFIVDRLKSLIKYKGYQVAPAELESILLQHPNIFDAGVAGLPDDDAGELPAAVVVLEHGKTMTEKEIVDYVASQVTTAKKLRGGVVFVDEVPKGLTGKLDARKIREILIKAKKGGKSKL
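Purified P. pyralis luciferase, 10 nM final, with Km-level 10 uM D-luciferin and 10 uM ATP in 50 mM Tris acetate pH 7.5, 10 mM Mg acetate, 0.01% Tween-20, 0.05% BSA; 6-point qHTS titration about 60 µM downward; luminescence read.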
An asterisk follows results filed as active; [ ] = another dose, or the depositor's remark. Calls follow the shape of the dose curve; as a rule, active = well fitted curve in the direction sought with a large enough effect; inconclusive = small, poorly fitted or top-dose-only effect, or another doubt; inactive = no such curve, though single readings can be large; an effect the other way counts as inactive or inconclusive. Potency is read from the fitted curve at half-maximal effect.

Screening c1ccc(N=Nc2ccccc2)cc1 returned SMN2 splice enh 3.8%.
Cc1ccc(Cn2nc(C(=O)Nc3ccc(Br)cc3)cc2C)cc1 was read as NPC1 prom act -13.4%, ELG1 genotox 20.6µM*, Rab9 promoter act -10.7% and FLuc counter 9.53µM*.
For CN1/C(=C\C=C\C2=[N+](C)c3ccc4ccccc4c3C2(C)C)C(C)(C)c2ccccc21 the results were NPC1 prom act -44.5%, ELG1 genotox -2.9%, SMN2 splice enh -70.6%, Rab9 promoter act -53.0% and FLuc counter 13.5µM*.
Screening C/C(=N\NC(=O)c1ccccc1O)c1c(O)n(C2CCCCC2)c(=O)[nH]c1=O returned NPC1 prom act 1.7%, ELG1 genotox 4.6%, Rab9 promoter act -1.0% and FLuc counter 26.9µM*.
For [CH3][Hg][Cl] the results were SMN2 splice enh -6.2%.
Screening C[N+]1([O-])CCC[C@@H]1c1cccnc1 (stereo partly drawn) returned SMN2 splice enh 12.4%.
For COC(=O)C12CC3=CCC4C(=O)N(c5ccccc5)C(=O)C4C3Cc3ccccc3[C@@H]1CNC2=O (stereo partly drawn) the results were SMN2 splice enh 6.6%.
CC(=O)Oc1c2c(c(CC=C(C)C)c3c1C(=O)C1=CC4CC5C(C)(C)OC(C/C=C(\C)C(=O)O)(C4=O)[C@]15O3)OC(C)(CCC=C(C)C)C=C2 (stereo partly drawn) was read as SMN2 splice enh -94.8%.
Screening C[C@H]1COC2=C1C(=O)C(=O)c1c2ccc2c1CCCC2(C)C returned NPC1 prom act -1.8%, ELG1 genotox 12.9%, Rab9 promoter act 14.5% and FLuc counter 21.3µM*.
FC(F)(F)c1nc2ccc(SSc3ccc4nc(C(F)(F)F)[nH]c4c3)cc2[nH]1 was read as SMN2 splice enh -9.5%[9.22 µM].
Screening CCOC(=O)c1ccccc1N returned ELG1 genotox 0.1% and SMN2 splice enh -6.8%.
`Nc1ccccc1C(=O)OCC(=O)c1ccc2c(c1)OCCO2` gave NPC1 prom act 2.82µM*, ELG1 genotox inconclusive, SMN2 splice enh -21.7%, Rab9 promoter act 3.16µM* and FLuc counter 0.0757µM*.
CCOC(OCC)P(=O)(O)CCCN was read as SMN2 splice enh -5.6%.
CCCCOc1ccc(CN2CCN(CCO)CC2)cc1 was read as NPC1 prom act 9.1%, ELG1 genotox inconclusive, SMN2 splice enh -11.8%, Rab9 promoter act 7.1% and FLuc counter -13.6%.
C/C(=N\NC(=O)c1ccccc1O)c1c(O)n(Cc2ccccc2)c(=O)[nH]c1=O was read as NPC1 prom act -3.1%, ELG1 genotox 4.3%, Rab9 promoter act -2.9% and FLuc counter 10.7µM*.
Screening CCCCCOC(=O)c1ccccc1C(=O)OCCCCC returned SMN2 splice enh 0.4%.
`COc1cccc2c1C(=O)c1c(O)c3c(c(O)c1C2=O)C[C@](O)(/C(C)=N\O)C[C@@H]3O[C@H]1C[C@H](N)[C@@H](O)[C@H](C)O1` gave SMN2 splice enh -27.0%[9.22 µM].
`CCCCCCOc1ccc(CN2CCN(CCO)CC2)cc1` gave NPC1 prom act 2.24µM*, ELG1 genotox 8.2µM*, SMN2 splice enh 14.9%, Rab9 promoter act 3.98µM* and FLuc counter 19µM*.
`CCN1C(=O)/C(=C/c2ccc3c(c2)CCN3CCCCl)C(=O)NC1=S` gave NPC1 prom act -0.7%, ELG1 genotox inconclusive, SMN2 splice enh -16.6%, Rab9 promoter act 1.4% and FLuc counter inconclusive.
Screening CCOC(=O)c1cc2c(cn1)[nH]c1ccccc12 returned NPC1 prom act inconclusive, ELG1 genotox 16.9%, SMN2 splice enh inconclusive, Rab9 promoter act 19.3% and FLuc counter 15.1µM*.
For CC(C)(O)C1C2OC(=O)C1[C@]1(O)C[C@H]3O[C@]34C(=O)O[C@H]2[C@]14C (stereo partly drawn) (tested in a mixture with another compound) the results were SMN2 splice enh 15.5%.
For Cc1ccc(OCC(=O)N/N=C\c2ccc(O)c([N+](=O)[O-])c2)c([N+](=O)[O-])c1 the results were NPC1 prom act 0.6%, ELG1 genotox 1.3%, SMN2 splice enh -11.2%, Rab9 promoter act -2.6% and FLuc counter 26.9µM*.
Screening CC[C@H](CO)Nc1nc(NCc2ccccc2)c2ncn(C(C)C)c2n1 returned SMN2 splice enh 17.8µM*.
`CC(C)(C)c1cc(C#N)cc(Br)c1OP(=O)(Oc1c(Br)cc(C#N)cc1C(C)(C)C)c1ccccc1` gave SMN2 splice enh -5.5%[9.22 µM].
Screening CC(=O)Nc1ccccc1C(=O)OCC(=O)c1ccc2ccccc2c1 returned NPC1 prom act 25.7%, ELG1 genotox -11.1% and FLuc counter 12µM*.
For O=C(CNC(=O)c1ccc(Cl)cc1)OCC(=O)c1ccc2c(c1)OCCO2 the results were NPC1 prom act -2.1%, ELG1 genotox -7.3%, SMN2 splice enh 10.7%, Rab9 promoter act 2.1% and FLuc counter 21.3µM*.
`Oc1c(Cl)cccc1Cl` gave SMN2 splice enh -9.0%.
Screening COc1ccc2o/c(=N\O)c(C(=O)Nc3ccc(C)cc3)cc2c1 returned NPC1 prom act -1.4%, ELG1 genotox inconclusive, Rab9 promoter act 0.0% and FLuc counter inconclusive.
For COc1ccc(/C=C/C(=O)Nc2ccc(C)cc2)cc1 the results were SMN2 splice enh inconclusive and FLuc counter 6.75µM*.
For CN1/C(=C\C=Nc2ccccc2)C(C)(C)c2ccccc21 the results were NPC1 prom act 0.6%, ELG1 genotox -0.4%, Rab9 promoter act 1.8% and FLuc counter -1.8%.
For Cc1ccc2nc(N3CCN(C)CC3)[nH]c2c1 the results were NPC1 prom act inconclusive, ELG1 genotox 16.4µM*, SMN2 splice enh 104.2%, Rab9 promoter act inconclusive and FLuc counter 26.9µM*.
For C/C(=N\NC(=O)c1ccccc1Cl)c1c(O)n(C2CCCCC2)c(=O)[nH]c1=O the results were NPC1 prom act 1.0%, ELG1 genotox 0.0%, Rab9 promoter act -0.6% and FLuc counter -2.2%.
Screening Cc1cccc(N=Nc2ccc(N(C)C)cc2)c1 returned NPC1 prom act 0.631µM*, ELG1 genotox 4.61µM*, Rab9 promoter act 1.26µM* and FLuc counter 0.675µM*.
Screening O=C(Oc1ccc2ccccc2c1)c1ccco1 returned NPC1 prom act -2.1%, ELG1 genotox 2.9%, SMN2 splice enh -2.5%, Rab9 promoter act 4.6% and FLuc counter 12µM*.
`CNc1ccc(C(=O)CC(O)CCC(C)C2OC(=O)CC(O)CC(=O)CC(O)CC(O)CC(O)CC(O)CC3(O)CC(O)C(C(=O)OC)C(CC(O[C@@H]4OC(C)C(O)C(N)C4O)/C=C/C=C/C=C/C=C/C=C/C=C/C=C/C2C)O3)cc1` (stereo partly drawn) gave SMN2 splice enh -0.4%.
